Assay outcomes deposited in PubChem BioAssay by National Center for Advancing Translational Sciences (NCATS).
Sampled rows, rich in hits. Any-hit rate of the full collection: about 1.7%.
PTHR1 ag: agonists of human PTHR1 parathyroid hormone receptor; 0.075% of 410,000 active; Q03431; AID 743266; Potency, µM (top dose mostly 115 µM), most hits filed as activators; HEK293 GP2 PTHR1 cells, GloSensor cAMP luminescence, 1 h; further: nearly all actives have a fitted effect of over 55% in size
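HEK-293-derived GP2 cells expressing PTHR1 and a GloSensor cAMP reporter, 3,000/well, plated overnight, given luciferin plus IBMX (each 0.5 mM as added) for 1 h at 37 °C, then compound for 1 h at 37 °C. Luminescence was read after 15 min at room temperature.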
GLP1R inv ag: GLP-1 receptor (human) inverse agonism | P43220 | HEK293 GLP-1R CRE-luciferase, luminescence, 24 h; GLP-1R form is constitutively active | Potency, µM (titrated, usually from 38.3 µM), hits mostly inhibitors | 1.6% of 410,000 active | AID 624417; further: nearly all actives have a fitted effect of over 55% in size
Target sequence (P43220 whole entry, looked up): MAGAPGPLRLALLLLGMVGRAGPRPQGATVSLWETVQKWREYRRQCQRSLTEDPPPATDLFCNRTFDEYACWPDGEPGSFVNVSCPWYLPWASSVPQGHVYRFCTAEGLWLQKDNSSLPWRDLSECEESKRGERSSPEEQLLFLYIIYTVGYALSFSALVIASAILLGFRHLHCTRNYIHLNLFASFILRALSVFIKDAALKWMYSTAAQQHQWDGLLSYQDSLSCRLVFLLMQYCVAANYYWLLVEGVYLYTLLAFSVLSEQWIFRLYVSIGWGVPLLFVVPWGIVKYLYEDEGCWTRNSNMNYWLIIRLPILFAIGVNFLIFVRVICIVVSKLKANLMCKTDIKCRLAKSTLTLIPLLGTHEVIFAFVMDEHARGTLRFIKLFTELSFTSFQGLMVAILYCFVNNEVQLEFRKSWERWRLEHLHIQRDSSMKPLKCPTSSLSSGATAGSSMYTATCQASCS
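Assay principle: reduced luminescence from a cAMP-responsive reporter in HEK293 cells co-expressing a constitutively active GLP-1R. Conditions: 24 hr compound incubation, 37 deg C, 5% CO2.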
GLP1R cytotox: cytotoxicity in counter-screen for GLP-1R inverse agonists; Potency, µM (series often up to 38.3 µM), actives largely listed as inhibitors; HEK293 cAMP-luciferase reporter cells, luminescence, 24 h; 0.13% of 410,000 active;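 further: loss of luciferase light is scored as toxicity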
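Cells in DMEM/10% Nu serum/1% pen-strep, 1536-well format. Pre-incubated 12 h, dosed with 23 nL compound, incubated a further 24 h. Luciferase detection, 12 min at room temp, luminescence.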
GLP-1R agonist: GLP-1 receptor (human) agonism; P43220; HEK293 GLP-1R CRE-luciferase, luminescence, 4-6 h; cells express a hypersensitive GLP-1R form; Potency, µM (top dose mostly 45.6 µM), hits mostly activators; 0.007% of 380,000 active
Each line names hits and unclear results; the compound was inactive in the other large screens. The call rests on the fitted dose curve; in most records, active means well fitted curve in the direction sought with a large enough effect; inconclusive means small, poorly fitted or top-dose-only effect, or another doubt; inactive means no such curve, though single readings can be large; an effect the other way counts as inactive or inconclusive.

CCOC(=O)C1CCCN(c2ccc([N+](=O)[O-])c3nonc23)C1 (configuration not stated)	GLP1R cytotox 10µM, GLP-1R agonist inconclusive
Cc1cc(OC(=O)N(C)C)nc(SCc2c(Cl)cccc2Cl)n1	GLP1R inv ag 10µM
COc1cc(OC)c(OC)cc1CN1CCc2nc(N3CCN(c4ccccc4F)CC3)ncc2C1	none (no result: GLP-1R agonist)
NC1=C(Br)C(=O)c2ncccc2C1=O	GLP1R inv ag 3.2µM, GLP1R cytotox 4µM
COc1cc(C(O)P(=O)(OCCC(C)C)c2ccc(N(C)C)cc2)cc(OC)c1OC (configuration not stated)	GLP1R cytotox inconclusive
COc1cccc(C(=O)N/N=C(/c2ccccc2)c2ccccn2)c1	GLP1R inv ag 7.9µM, GLP1R cytotox inconclusive
Cc1ccc(-c2n[nH]c3c2C(c2cccs2)N(c2ccc(Cl)cc2)C3=O)cc1 (configuration not stated)	GLP1R inv ag 7.9µM, GLP1R cytotox inconclusive
C[C@]12CCC(=O)C=C1CC[C@@H]1[C@H]3CC[C@](C)(O)[C@@]3(C)CC[C@@H]12	none (no result: PTHR1 ag, GLP1R inv ag, GLP1R cytotox)
Nc1cccc(Nc2nc(OC(C(F)(F)F)C(F)(F)F)nc(OC(C(F)(F)F)C(F)(F)F)n2)c1	GLP1R inv ag 4.5µM, GLP1R cytotox inconclusive
CC1=C(C(=O)OCC(C)C)C(c2cccs2)NC(=S)N1 (configuration not stated)	GLP1R inv ag inconclusive, GLP1R cytotox inconclusive
Cc1ccc(N2C(=O)c3[nH]nc(-c4ccc(Cl)cc4)c3C2c2ccc(F)cc2)cc1 (configuration not stated)	GLP1R inv ag inconclusive, GLP1R cytotox inconclusive
Cc1ccc(-c2c(C)n3c4c(=O)n(C)c(=O)n(C)c4nc3n2CCO)cc1	none (no result: GLP-1R agonist)
O=C(NCC1=C(c2cccc3ccccc23)C[C@@H]2CC[C@H]1N2Cc1ccco1)c1cccs1	GLP1R inv ag 10µM, GLP1R cytotox inconclusive
Cc1ccc(S(=O)(=O)NCCC(=O)Nc2ccc(Cl)cc2C(=O)c2ccccc2)cc1	GLP1R inv ag 11µM
CCCc1cc(C(=O)Nc2c(C)nn(Cc3ccc(Cl)c(Cl)c3)c2C)no1	GLP1R inv ag 10µM, GLP1R cytotox inconclusive (no result: GLP-1R agonist)
NC(Cc1ccc(Oc2cc(I)c(O)c(I)c2)c(I)c1)C(=O)O (configuration not stated)	none (no result: PTHR1 ag, GLP1R inv ag, GLP1R cytotox)
O=C(Nc1cccc(C(F)(F)F)c1)C1CCCN1S(=O)(=O)c1cccc2nsnc12 (configuration not stated)	GLP1R inv ag inconclusive (no result: GLP-1R agonist)
Cc1c(Cl)cccc1NC(=O)c1oc2ccc(S(=O)(=O)N3CCC4(CC3)OCCO4)cc2c1C	GLP1R inv ag inconclusive (no result: GLP-1R agonist)
COC(=O)C1=C(c2ccc(F)cc2OCc2ccccc2)C[C@@H]2CC[C@H]1N2C(=O)NCc1ccc(N(C)C)cc1	GLP1R inv ag 10µM
COC(=O)C1=C(c2cccc(OCc3ccccc3)c2)C[C@@H]2CC[C@H]1N2C(=O)NCc1cccc(OC)c1	GLP1R inv ag inconclusive
CN1C(=O)C(=Cc2ccccc2OCc2ccc(C(=O)O)cc2)C(=O)N(C)C1=O	none
CO/C=C(/C(=O)OC)c1ccccc1Oc1cc(Oc2ccccc2C#N)ncn1	none (no result: PTHR1 ag, GLP1R inv ag, GLP1R cytotox)
CCc1cc(OC)c(CC(C)N)cc1OC (configuration not stated)	none (no result: PTHR1 ag, GLP1R inv ag, GLP1R cytotox)
COC(=O)C1=C(c2ccc(F)cc2OCc2ccccc2)C[C@@H]2CC[C@H]1N2C(=O)NCc1cccc(C(F)(F)F)c1	GLP1R inv ag 5.6µM
COC(=O)C1=C(c2ccc(F)cc2OCc2ccccc2)C[C@@H]2CC[C@H]1N2C(=O)NCCc1ccc(F)cc1	GLP1R inv ag 7.1µM
O=c1[nH]c2ccccc2n1C1CCN(Cc2ccc(-c3nc4ccc(F)cc4nc3-c3ccccc3)cc2)CC1	GLP1R inv ag 4.5µM, GLP1R cytotox inconclusive
COc1ccc(CNCC(=O)N2CCC3(CC2)OCCO3)cc1	none
Cc1cccn2c(=O)cc(COc3cccc(NC(=O)COc4ccc(F)cc4)c3)nc12	none (no result: GLP-1R agonist)
CCOC(=O)C(O)(c1ccc(NC(=S)NC(=O)c2ccc(Cl)cc2Cl)c(C)c1)C(F)(F)F (configuration not stated)	GLP1R inv ag 4µM, GLP1R cytotox inconclusive
COC(=O)C1=C(c2cccc(OCc3ccccc3)c2)C[C@@H]2CC[C@H]1N2C(=O)NCc1ccccc1C(F)(F)F	GLP1R inv ag 4µM
COC(=O)C1=C(c2ccccc2OCc2ccccc2)C[C@@H]2CC[C@H]1N2C(=O)NCc1ccc(N(C)C)cc1	GLP1R inv ag inconclusive
O=C1Nc2cccnc2N(C(=O)CCl)c2ccccc21	GLP1R inv ag inconclusive, GLP1R cytotox inconclusive
COc1cccc(/C=N/NC(N)=S)c1OCc1ccccc1Cl	GLP1R inv ag 11µM, GLP1R cytotox inconclusive
COc1ccc(S(=O)(=O)N2CCN(C(=O)c3ccc(COc4ccccc4)o3)CC2)cc1	GLP1R inv ag inconclusive
CCCCCCCCN1C(=O)[C@H](CC(=O)N2CCCCC2)C[C@@]2(C(=O)OCC)CCCC=C12	GLP1R inv ag inconclusive
COc1ccc(CNS(=O)(=O)c2cc3c(cc2C)N(C)CCO3)cc1	GLP1R inv ag 7.9µM
Cc1cccc(N2C(=O)CSC23C(=O)N(CC(=O)Nc2cccc(Cl)c2)c2ccccc23)c1 (configuration not stated)	GLP1R inv ag inconclusive
COc1ccc(CCNC(=O)c2c(N)n(CCN3CCOCC3)c3nc4ccccc4nc23)cc1OC	GLP1R inv ag 10µM
Cc1nc(Nc2ccc(F)cc2)[nH]c(=O)c1CCC(C)C	GLP1R inv ag 7.9µM, GLP1R cytotox inconclusive
COc1ccc2nc(N3CCN(C(=O)CS(=O)(=O)c4ccc(C)cc4)CC3)sc2c1	none (no result: GLP-1R agonist)
CN1C(=O)C(=Cc2ccccc2OCc2ccccc2Cl)C(=O)N(C)C1=O	GLP1R inv ag 10µM
CCn1ccnc1CN1CCCC(C(=O)c2ccc(SC)cc2)C1 (configuration not stated)	GLP1R inv ag inconclusive, GLP1R cytotox 13µM
COc1cc(C(=O)Oc2ccccc2/C=N/NC(=O)c2ccc(C)cc2)cc(OC)c1OC	GLP1R inv ag 1.6µM, GLP1R cytotox inconclusive
FC(F)(F)c1cnc(NNC(=S)Nc2ccccc2Cl)c(Cl)c1	GLP1R inv ag 5µM, GLP1R cytotox inconclusive
COC(=O)C(O)(c1ccc(NC(=S)NC(=O)c2ccc(Cl)cc2Cl)c(C)c1)C(F)(F)F (configuration not stated)	GLP1R inv ag inconclusive, GLP1R cytotox inconclusive
Cc1cccc(-c2cc3nc(-c4ccccc4)cc(N4CCC5(CC4)OCCO5)n3n2)c1	GLP1R inv ag 10µM
COc1cccc(/C=N/Nc2ccc([N+](=O)[O-])cc2)c1O	GLP1R inv ag 1.8µM, GLP1R cytotox inconclusive
CCNc1nc(NCC)nc(N/N=C(\C)c2ccc(OC)cc2)n1	GLP1R inv ag inconclusive, GLP1R cytotox inconclusive
CCOc1ccc(N(C(C)C(=O)Nc2cc(Cl)ccc2OC)S(C)(=O)=O)cc1 (configuration not stated)	GLP1R inv ag inconclusive, GLP1R cytotox inconclusive (no result: GLP-1R agonist)
